Measurements as given in PubChem BioAssay (Tox21).
Several values for one entry are separate records, joined by “and”; a condition that tells them apart may be missing. Equal entries are not always repeated. Inconclusive results are not listed. Where a call stands in place of a potency, no number is given. A structure can be active in one record and inactive in another. Activity calls are given as the source filed them. Calls follow the shape of the dose curve; as a rule, active = well fitted inhibition curve with a large enough effect in the signal ratio in the repeat runs (not every such curve was filed as active); inconclusive = weak or mixed curves, or effect the other way; inactive = no such curve, though single readings can be large or run the other way; the % refers to the signal ratio. Starred links: 1 amine or outer side, 2 acyl side, 3 side chain; linkers in the order of their positions; H or OH if unused. Positions of bridges follow the written chain, without caps; N, C: chain ends. Non-standard residues stand in square brackets, D forms with d. Residues, ends and D or L forms follow the SMILES beside them. Chains are numbered I, II in the order given. Actinocin(9to1) = Cc1c2oc3c(C)ccc(C(=O)[*:1])c3nc-2c(C(=O)[*:2])c(N)c1=O; NMeV = CN[C@H](C(=O)O)C(C)C; Sar = CNCC(=O)O

Target: Glucocorticoid receptor (Homo sapiens) (UniProt P04150)
Test: qHTS assay to identify small molecule antagonists of the glucocorticoid receptor (GR) signaling pathway (AID 720692)
Conditions: GR-bla HeLa, beta-lactamase FRET ratio, dexamethasone-stimulated, 18 h; series mostly up to 58.5 µM
From the text: U.S. Tox21 Program National Center for Advancing Translational Sciences [NCATS] NIH Chemical Genomics Center [NCGC] U.S. Environmental Protection Agency [EPA] National Institutes of Environmental Health Sciences [NIEHS] National Toxicology Program [NTP] U.S. Food and Drug Administration [FDA] Tox21 Assay Overview: The Glucocorticoid receptor (GR) is one of the members of the nuclear receptor family of ligand-dependent transcription factors. GR plays a critical role in carbohydrate, protein and lipid metabolisms and programmed cell death. CellSensor GR-bla HeLa cell line (Invitrogen) contains a beta-lactamase reporter gene under the control of the glucocorticoid response element stably integrated into HeLa cells, a cervical cancer cell line that expresses glucocorticoid receptor. The activation of the reporter gene under culture conditions can be detected by fluorescence intensity. This cell line has been used to screen the Tox21 10K compound library and to identify the compounds that inhibit the GR signaling.
Tox21 Assay Protocol Summary: The GR-bla HeLa cells were dispensed at 1500 cells/5 ul/well in 1536-well black wall/clear bottom plates using a Multidrop Combi (ThermoFisher Scientific, Waltham, MA) dispenser. After the assay plates were incubated at a 37 C/5% CO2 incubator for 4 hours, 23 nL of compounds dissolved in DMSO, positive controls or DMSO only was transferred to the assay plate by a pintool station (Kalypsys, San Diego, CA), followed by addition of 1 uL of dexamethasone (5 nM, final concentration in the well). The plates were incubated at 37 C for 18 hours. After 1 uL of LiveBLAzerTM B/G FRET substrate was added using a Flying Reagent Dispenser (Aurora Discovery, San Diego, CA), the plates were incubated at room temperature for 2 hours, and fluorescence intensity was measured by an Envision plate reader (PerkinElmer, Shelton, CT).
Potency is read from the fitted curve at half-maximal effect.

Sequence of Glucocorticoid receptor (Homo sapiens) (P04150 whole entry, looked up): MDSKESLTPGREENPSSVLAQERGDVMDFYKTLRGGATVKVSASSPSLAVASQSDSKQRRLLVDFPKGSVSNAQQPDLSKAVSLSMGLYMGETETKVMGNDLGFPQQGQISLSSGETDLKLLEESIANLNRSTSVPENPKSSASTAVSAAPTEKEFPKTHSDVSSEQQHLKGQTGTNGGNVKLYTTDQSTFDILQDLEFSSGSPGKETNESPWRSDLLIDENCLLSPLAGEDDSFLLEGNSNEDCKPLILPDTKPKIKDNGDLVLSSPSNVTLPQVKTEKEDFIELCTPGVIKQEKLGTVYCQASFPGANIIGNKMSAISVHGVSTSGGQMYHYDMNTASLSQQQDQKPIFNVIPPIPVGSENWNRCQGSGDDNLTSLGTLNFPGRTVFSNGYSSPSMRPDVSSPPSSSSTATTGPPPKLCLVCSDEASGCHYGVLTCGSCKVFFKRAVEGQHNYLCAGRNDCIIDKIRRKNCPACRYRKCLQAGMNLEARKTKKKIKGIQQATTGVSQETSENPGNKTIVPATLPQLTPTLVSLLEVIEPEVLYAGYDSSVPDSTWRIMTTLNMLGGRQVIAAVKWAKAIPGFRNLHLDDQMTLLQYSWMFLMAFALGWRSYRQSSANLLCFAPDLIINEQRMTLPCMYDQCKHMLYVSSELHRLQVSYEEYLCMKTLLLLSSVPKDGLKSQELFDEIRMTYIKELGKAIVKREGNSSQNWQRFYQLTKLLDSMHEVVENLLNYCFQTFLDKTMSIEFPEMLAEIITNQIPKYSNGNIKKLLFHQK

| SMILES | Potency |
| --- | --- |
| CCC[C@H](N[C@@H](C)C(=O)N1[C@H](C(=O)O)C[C@@H]2CCCC[C@@H]21)C(=O)OCC | inactive |
| NC(=Nc1ccccc1)Nc1ccccc1 | inactive |
| CNCCC(Oc1ccc(C(F)(F)F)cc1)c1ccccc1 (stereo not given) | inactive |
| COC(=O)/C=C/c1ccccc1 | inactive |
| O=C(Cl)c1cccc(C(=O)Cl)c1 | inactive |
| COc1nc(C)nc(Cl)c1NC1=NCCN1 | inactive |
| CC[C@H]1CN2CCc3cc(OC)c(OC)cc3[C@@H]2C[C@@H]1C[C@H]1NCCc2cc(OC)c(OC)cc21 | 1.51 µM (active) |
| CC(=O)N[C@@H](CS)C(=O)O | inactive |
| c1ccc2n[nH]nc2c1 | inactive |
| CCN(CC)C(=O)Nc1ccc(OCC(O)CNC(C)(C)C)c(C(C)=O)c1 (stereo not given) | inactive |
| Cc1ccnc2c1NC(=O)c1cccnc1N2C1CC1 | inactive |
| CCCCCCCCCCCC[N+](C)(C)C | 21.8 µM (active) and 21.9 µM (active) |
| CCOc1ccccc1C(N)=O | inactive |
| C=CC(=O)OCCCCCCCC | inactive |
| CCCNC(C)C(=O)Nc1ccccc1C (stereo not given) | inactive |
| NNCCc1ccccc1 | inactive |
| CC(=O)Nc1ccc(C(=O)CCl)cc1 | inactive |
| O=C(Oc1ccccc1)c1ccccc1O | inactive |
| O=C(OCc1ccccc1)c1ccc(O)cc1 | inactive |
| CCn1cc(C(=O)O)c(=O)c2cc(F)c(N3CCNC(C)C3)c(F)c21 (stereo not given) | inactive |

| SMILES | Potency |
| --- | --- |
| CC(N)=O | inactive |
| COc1cc(C(=S)N2CCOCC2)ccc1O | inactive |
| Cc1c2oc3c(C)ccc(C(=O)N[C@@H]4C(=O)N[C@H](C(C)C)C(=O)N5CCC[C@H]5C(=O)N(C)CC(=O)N(C)[C@@H](C(C)C)C(=O)O[C@@H]4C)c3nc-2c(C(=O)N[C@@H]2C(=O)N[C@H](C(C)C)C(=O)N3CCC[C@H]3C(=O)N(C)CC(=O)N(C)[C@@H](C(C)C)C(=O)O[C@@H]2C)c(N)c1=O (I: T[dV]P[Sar][NMeV] / II: T[dV]P[Sar][NMeV]; ester I:1-I:C, II:1-II:C; linker I:N-II:N via Actinocin(9to1)) | 0.134 µM (active) |
| c1cc(C(c2ccc(OCC3CO3)cc2)C(c2ccc(OCC3CO3)cc2)c2ccc(OCC3CO3)cc2)ccc1OCC1CO1 (stereo not given) | inactive |
| OCC(CO)N[C@H]1C[C@](O)(CO)[C@@H](O)[C@H](O)[C@H]1O | inactive |
| CCN1CCCC1CNC(=O)c1cc(S(=O)(=O)CC)c(N)cc1OC (stereo not given) | inactive |
| Clc1ccc2c(c1)C(N1CCNCC1)=Nc1ccccc1O2 | 19 µM (active) and inactive |
| Nc1nc2ccccc2[nH]1 | inactive |
| C/C=C/c1ccc(OCC)c(O)c1 | inactive |
| Nc1cc(S(=O)(=O)O)cc2cc(S(=O)(=O)O)cc(O)c12 | inactive |
| CC(C)(O)CCC(C)(C)O | inactive |
| Nc1nc(=S)c2[nH]cnc2[nH]1 | 23.9 µM (active) and 30.1 µM (active) and 43.6 µM (active) |
| CO[Si](OC)(OC)c1ccccc1 | inactive |
| O=C(O)c1cccc(C(=O)O)c1 | inactive |
| NC(N)=Nc1nc(CSCC/C(N)=N/S(N)(=O)=O)cs1 | inactive |
| CCC(=O)/C=C/C1C(C)=CCCC1(C)C (stereo not given) | inactive |
| O=C1NCC2(CCN(CCc3ccccc3)CC2)O1 | inactive |
| CC(C)(C)c1cc(C(C)(C)C)c(O)c(C(C)(C)C)c1 | inactive |
| CCC(C)(Oc1ccc(C2(c3ccc(OC(C)(CC)C(=O)O)cc3)CCCCC2)cc1)C(=O)O (stereo not given) | inactive |
| CC1=C(C=O)C(C)(C)CC=C1 | inactive |
